# An excerpt weighted towards active compounds, which were near 1.3% of everything screened.
# CCHF vOTU inh-1: CCHFV vOTU protease inhibitors, primary screen, biochemical, Pep-AMC substrate, fluorescence; hit rate 0.55% among 370,000; inhibition, % at 11.5 µM; Crimean-Congo hemorrhagic fever virus L polyprotein viral ovarian tumor (vOTU) protease …; also: 0% = vehicle wells with enzyme and 100% = no enzyme wells
# SARS 3CLpro inh: SARS-CoV 3CLpro protease inhibitors, primary screen, biochemical, quenched FRET; Replicase polyprotein 1ab (Severe acute respiratory syndrome coronavirus), P0C6X7; recombinant SARS-CoV 3CLpro, quenched FRET peptide cleavage; inhibition, % at 6 µM; hit rate 0.14% among 290,000; AID 1706, 2009; in the data active = inhibition above about 12%
# PrPC TRFRET: inhibitors of human cell surface prion protein PrPC, primary screen, cell-based, TR-FRET. Major prion protein (Homo sapiens), P04156. TR-FRET read-out. inhibition, % at 13.8 µM. hit rate 0.43% among 370,000; in the data active = inhibition above about 24%; also: 0% = median of the test wells and 100% = reference compound wells
# PrP UTR inh: inhibition of PrP 5' UTR reporter expression. hit rate 0.35% among 340,000. inhibition, % (no concentration beside the values). cell-based PrP 5' UTR mRNA reporter, plate reader. AID 488862, 2010; in the data active = inhibition above about 52%; also: 0 = median of the neutral control wells
# CCHF vOTU inh-2: CCHFV vOTU protease inhibitors, confirmation, biochemical, Pep-AMC substrate, fluorescence; shares compounds with CCHF vOTU inh-1; Recombinant CCHFV vOTU; inhibition, % at 11.5 µM; hit rate 17% among 1,900; AID 686976, 2013
# Numbers without * were called inactive; · = no result given. Rule as the data show it, unless noted: active = inhibition above about 30%; inactive = the rest.
SMILES,CCHF vOTU inh-1,SARS 3CLpro inh,PrPC TRFRET,PrP UTR inh,CCHF vOTU inh-2
CN1CCCC1c1ccc(=O)[nH]c1 (stereo unspecified),0,·,-1,-26,·
CC(C)N(C)C1=CC(=O)C(N(C)C(C)C)=CC1=O,44*,·,-18,-59,-2
O=C(Cc1ccc(Cl)cc1Cl)NC1CCCCCC1,4,-4,0,-2,·
COc1ccc(CC(=O)NCc2ccc3c(c2)cc(C)n3C)cc1,5,-2,-1,-7,·
Cc1ccc(NC(=O)c2nc[nH]c2C(=O)NCc2ccccc2)cc1,-3,·,0,-12,·
Cc1[nH]c2ccccc2c1/C=N/Nc1nncn1N,113*,0,5,-14,-1
CC1(OC(=O)C2CCCC2)C(=O)C=C2C=C(c3ccsc3)N(CCCCO)C=C2C1=O (stereo unspecified),30*,·,-16,-13,34*
O=c1oc2ccccc2c(N2CCCCC2)c1CN1CCCCC1,3,3,0,-36,·
O=C(CN1CCN(S(=O)(=O)c2ccc(Cl)c(C(F)(F)F)c2)CC1)NC(=O)NC1CCCCC1,-1,·,-1,-23,·
CCNC1=C(Cl)C(=O)c2ccccc2C1=O,53*,1,-54,-19,48*
CC(=O)c1ccc(NC2=C(N3CCOCC3)C(=O)c3ccccc3C2=O)cc1,93*,0,-6,-9,67*
CSc1ccc(Oc2cccc3c2S(=O)(=O)N(C2CC2)C[C@@H](COCc2ccccc2)O3)cc1C,-2,·,3,·,·
CCCCOCCCNC(=O)C[C@H]1C[C@@]2(C(=O)OC)C(=C[C@H](C(C)C)O[C@@H]2C2CC2)N(CCC2=CCCCC2)C1=O,39*,·,0,·,6
CCc1nnc(N/N=C/c2cc(Br)c(O)cc2O)n1N,96*,1,-2,-68,14
CC1Cc2ccccc2N1C(=O)COC(=O)c1ccc([N+](=O)[O-])o1 (stereo unspecified),39*,·,-26,-16,10
COc1ccc(/C=C/C(=O)NCCCNC(=O)/C=C/c2ccc(OC)c(OC)c2)cc1OC,3,·,-7,-30,·
CCn1c(NC(=O)C(C)C)c(-c2cccs2)c(=O)c2ccccc21,4,0,8,-14,·
CCCCCCCCN1C(=O)[C@@H](CC(=O)N2CCN(C(=O)OCC)CC2)C[C@@]2(C(=O)OC)C1=C[C@H](C(C)C)O[C@@H]2C1CC1,33*,·,1,·,17
COc1cc2c(cc1OC)CN(CC(=O)Nc1ccc(C)cc1)CC2,30*,-1,2,-5,-22
COc1ccc(OCCOc2ccc(S(=O)(=O)N3CCCC3)cc2[N+](=O)[O-])cc1,-6,·,0,-9,·
Oc1ccc(C=Nc2cccc3ncccc23)c(O)c1,44*,-5,-4,-11,-10
Cc1cc(C)c(NC(=O)COC(=O)c2ccc([N+](=O)[O-])s2)c(C)c1,54*,-2,5,-14,-17
CCCCn1c(N)c(N(CC)C(=O)c2ccccc2F)c(=O)[nH]c1=O,33*,0,7,-23,-11
CC(=O)[C@@H]1[C@@H]2C(=O)N(Cc3ccccc3)C(=O)[C@@H]2C2c3ccccc3C=CN21 (stereo partly specified),64*,-1,-3,-29,33*
CCCCOCC1CN(CCCC)S(=O)(=O)c2c(cccc2N(C)S(=O)(=O)c2ccc(C)cc2)O1 (stereo unspecified),32*,·,2,·,-1
SMILES,CCHF vOTU inh-1,SARS 3CLpro inh,PrPC TRFRET,PrP UTR inh,CCHF vOTU inh-2
CCc1ccc(OCC(=O)N(C)C2CCS(=O)(=O)C2)cc1 (stereo unspecified),-8,-1,-6,-14,·
C#CCOc1ccc(/C=C2/C(=O)N(c3cccc(C(=O)O)c3)N=C2C)cc1OC,35*,-2,-4,-6,-15
CCN(CC)c1ccc(NC(=O)COC(=O)C2CCN(c3ccc(C(F)(F)F)cn3)CC2)cc1,-3,·,-5,-3,·
COc1ccc(OCC(=O)Nn2c(-c3ccc(C)cc3)nc3ccccc3c2=O)cc1,2,3,8,-24,·
Cn1c(=O)c2c(nc(CN3CCN(CCO)CC3)n2Cc2ccccc2Cl)n(C)c1=O,11,-3,6,-28,·
CC(=O)Oc1cc(C)c(Cl)c2c(OC(C)=O)cc(C(C)=O)c(O)c12,32*,·,3,·,18
COC(=O)C1CCN(C2=C(NS(=O)(=O)c3ccc(Cl)cc3)C(=O)c3ccccc3C2=O)CC1,6,1,-40,-21,·
c1ccc(-c2cnnn2-c2ccccc2)cc1,-4,0,1,-25,·
CCCCOC(=O)C1=C(C)NC(=O)NC1c1ccc(OC)cc1 (stereo unspecified),-6,3,-3,-41,·
COC(=O)[C@]12C[C@H](CC(=O)NCc3cccc(C(F)(F)F)c3)C(=O)N(Cc3ccccc3)C1=C[C@H](C(C)C)O[C@@H]2C1CC1,41*,·,1,·,-4
Cc1cccc(OCC(=O)Nc2ccc(CN3CCOCC3)cc2)c1C,35*,-2,1,-6,-8
O=C1C(O)=C(O)C(=O)c2ccccc21,105*,·,-9,0,60*
CCOc1ccc(N=Nc2c(=O)[nH]n3c(=O)cc(C)[nH]c23)cc1,36*,3,-49,2,10
CCCCCCCCN1C(=O)[C@@H](CC(=O)NCCc2ccccc2OC)C[C@@]2(C(=O)OC)C1=C[C@H](C(C)C)O[C@@H]2C1CC1,35*,·,1,·,16
COC(=O)[C@@]12CCCCC=C1N(CCc1ccc(Cl)cc1)C(=O)[C@H]2CC(=O)NCCC(C)C,18,·,-3,·,·
CCOC(=O)c1ccc(-c2c(-c3ccc(OC)cc3)oc(=O)c3cc(OC)c(OC)cc23)cc1F,-3,·,7,-11,·
CC(O)(c1ccc(F)c(F)c1)c1nc(/C=C/c2ccc(C(F)(F)F)cc2)cs1 (stereo unspecified),33*,·,7,·,-6
O=C(N/N=C/c1c[nH]c2ccccc12)c1ccc(Br)cc1,11,1,6,-33,·
Cc1ccc(OCC(=O)Nc2ccc(CN3CCOCC3)cc2)cc1,-1,-4,-3,7,·
Cc1nn(Cc2ccccc2Cl)c2sc(C(=O)NC(C)(C)C)cc12,3,1,7,4,·
COCC(C)n1c(C)cc(C(=O)COC(=O)c2cnc(Cl)c(Cl)c2)c1C (stereo unspecified),11,·,5,-4,·
O=C(N/N=C/c1c(O)n(Cc2ccccc2)c(=O)[nH]c1=O)c1ccccc1O,10,-6,7,-28,·
O=C(O)c1cccc(Cn2c(Cl)c(/C=N/NC(=O)c3ccc(O)cc3)sc2=O)c1,31*,-6,-14,-12,-4
c1ccc(Nc2nc(NCC3CCCO3)c3ccccc3n2)cc1 (stereo unspecified),23,6,20,-16,·
O=C(CN1C(=O)/C(=C/c2ccco2)SC1=S)Nc1ccc(C(=O)O)c(O)c1,36*,1,-6,-7,22
Cc1ccc(Cl)cc1NC1=C/C(=N\S(=O)(=O)c2cccs2)c2ccccc2C1=O,96*,6,-1,-24,95*
